Test results: article PMC5540273 (PLoS ONE, 2017)

How the values were obtained:
Conditions in all cases: concentration: 1 μM,replicates: in singlicate; n = 1
FYN = test system: FYN
GAK = test system: GAK
GCN2(Kin.Dom.2,S808G) = test system: T1, GCN2(Kin.Dom.2,S808G)
T1 construct: gene EIF2AK4

GRK1 = test system: GRK1
GRK2 = test system: T2, GRK2
T2 construct: gene ADRBK1

GRK3 = test system: T3, GRK3
T3 construct: gene ADRBK2

GRK4 = test system: GRK4
GRK7 = test system: GRK7
GSK3A = test system: GSK3A
GSK3B = test system: GSK3B
HASPIN = test system: T4, HASPIN
T4 construct: gene GSG2

HCK = test system: HCK
HIPK1 = test system: HIPK1
HIPK2 = test system: HIPK2
HIPK3 = test system: HIPK3
HIPK4 = test system: HIPK4
HPK1 = test system: HPK1
HUNK = test system: HUNK
ICK = test system: ICK
IGF1R = test system: IGF1R
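Note: KINOMEscan kinase panel screen.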

Structure (SMILES)	%Inh (FYN) [%]	%Inh (GAK) [%]	%Inh (GCN2(Kin.Dom.2,S808G)) [%]	%Inh (GRK1) [%]	%Inh (GRK2) [%]	%Inh (GRK3) [%]	%Inh (GRK4) [%]	%Inh (GRK7) [%]	%Inh (GSK3A) [%]	%Inh (GSK3B) [%]	%Inh (HASPIN) [%]	%Inh (HCK) [%]	%Inh (HIPK1) [%]	%Inh (HIPK2) [%]	%Inh (HIPK3) [%]	%Inh (HIPK4) [%]	%Inh (HPK1) [%]	%Inh (HUNK) [%]	%Inh (ICK) [%]	%Inh (IGF1R) [%]
C[C@@H]1CNc2c(sc3ccc4nc(-c5ccc(O)cc5)ccc4c23)C(=O)N1	4	0	12	41	0	0	28	24	9	0	48	35	41	46	21	0	6	5	0	0
CCNCC(Cc1ccccc1)NC(=O)c1cc(Br)c(-c2ccnc3[nH]ccc23)s1.Cl.Cl (stereo not drawn) [GSK1383280]	0	51	43	89	61	83	0	91.9	0	14	88	0	46	18	48	92.5	51	0	18	23
CC(C)S(=O)(=O)N1CCN(Cc2ccc3c(c2)nc(NC(=O)c2ccsc2)n3C[C@H](O)c2ccccc2)CC1 [GW635815]	73	0	10	35	0	8	7	10	2	0	17	37	34	20	1	0	39	0	0	29
NC(=O)Nc1sc(-c2ccc(F)cc2)cc1C(N)=O [GW789449]	20	37	34	12	0	0	87	26	0	17	3	47	40	34	31	2	48	0	15	2
O=C(Nc1ccc(Oc2ccc3nc(NC(=O)C4CC4)cn3n2)c(F)c1)c1cccn(-c2ccccc2)c1=O	15	0	20	0	0	0	21	0	25	0	0	71	40	0	0	20	11	6	0	0
Cc1ccc2c(-c3ccnc(Nc4ccc(C(F)(F)F)cc4)n3)cnn2n1 [GW819776]	9	0	3	28	0	3	21	0	74	36	12	30	89	80	79	43	0	0	66	7
Cn1cc(-c2cccc3c(N)c(C(N)=O)nnc23)cn1	1	36	16	23	7	0	40	36	7	20	96.5	13	68	62	67	18	0	0	24	0
Cn1ccc2ncnc(Oc3ccc(NC(=O)Nc4cccc(C(F)(F)F)c4)c(F)c3)c21	10	12	26	15	0	0	24	0	2	7	1	31	44	0	0	94.3	48	0	0	4
COc1cc2nccc(Nc3ccc(Oc4ccccc4)cc3)c2cc1OC.Cl [GI261656]	86	0	5	0	0	24	0	0	6	13	29	97.6	0	0	11	0	2	9	0	0
O=C1NCCc2[nH]c(-c3ccncc3)cc21	0	5	0	14	25	36	3	27	88	54	100	20	91.5	97.2	95.5	–	7	0	29	0
OCCn1cc(-c2cnc3nnn(Cc4ccc5ncccc5c4)c3n2)cn1	0	6	0	3	0	1	0	0	0	0	0	25	6	0	0	3	0	0	0	0
CCn1c(-c2nonc2N)nc2cncc(Br)c21 [SB-738004]	0	17	0	32	12	69	0	16	29	40	99.4	3	47	74	74	0	42	27	7	0
C[C@@H]1CCN(C(=O)N2CCCC2)C[C@@H]1N(C)c1ncnc2[nH]ccc12	59	0	1	17	25	36	17	8	2	26	30	0	25	0	22	2	0	0	13	0
Cc1n[nH]c2cc(Nc3ccnc(Nc4cccc(CN5CCOCC5)c4)n3)ccc12 [GW682569]	75	74	39	5	31	24	64	0	0	15	20	25	0	0	26	3	24	0	0	0
CC(=O)c1c(-c2ccncc2)[nH]c(-c2ccncc2)c1C [GW493036]	37	27	0	0	0	66	0	0	81	58	85	0	53	0	65	86	11	26	18	0
COc1cccc(CNC(=O)NC2CCN(c3ccnc(Nc4cc(OC)c(OC)c(OC)c4)n3)C2)c1 (stereo not drawn) [GSK1379765]	12	0	0	0	0	19	74	0	0	7	11	12	0	34	36	0	38	0	13	0
Nc1nccc(-c2ccc3c(N)n[nH]c3c2)n1 [GSK1034945]	32	15	0	100	0	40	52	0	0	19	90.5	0	0	0	34	34	52	0	0	0
